Records with an inconclusive call do not appear. The source made the active and inactive calls. How the source made its calls, unless noted: active means hit-call score of the fitted dose curve at least 0.9, where 1 is the maximum; inconclusive means response in the unintended direction; inactive means score below 0.9.
Tests used:
[1] = Tanguay_ZF_120hpf_PIG_legacy: (Legacy) Oregon State University Tanguay Lab 120 Hour Post-fertilization zebrafish Assay for Pigmentation Malformation (AID 2283650)
In short: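 Pigment malformation recorded as a binary call at 120 hpf in zebrafish (Tropical 5D) exposed singly from 6 hpf after pronase dechorionation. Static, sealed, 28C exposure, 0.64% DMSO; mortality excludes scoring; positive-direction fit against DMSO.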

[2] = read-out: kallikrein-3 (KLK3), KLK3 (gene 354); assay: LTEA_HepaRG_KLK3: Life Technologies and Expression Analysis (LTEA) Assay for kallikrein-3 (KLK3) using HepaRG (AID 2283652; active means hit-call score of the fitted dose curve at least 0.9, where 1 is the maximum; inactive means score below 0.9); details: mRNA level, 48 h; actives raise or lower the signal
In short: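 KLK3 transcript levels were measured by TaqMan qRT-PCR with normalisation to three housekeeping genes. HepaRG cultures received chemicals for 48 h at up to 100 uM (half-log, 8 points, 0.5% DMSO vehicle), fitted in both directions against DMSO.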

[3] = read-out: solute carrier (SLC22A6), SLC22A6 (gene 9356); assay: LTEA_HepaRG_SLC22A6: Life Technologies and Expression Analysis (LTEA) Assay for solute carrier (SLC22A6) using HepaRG (AID 2283653; active means hit-call score of the fitted dose curve at least 0.9, where 1 is the maximum; inactive means score below 0.9); details: mRNA level, 48 h; actives raise or lower the signal
In short: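 Gene-expression endpoint in HepaRG hepatic cells: duplicate 8-point concentration-response, highest 100 uM, 48 h treatment in serum-free medium with 0.5% DMSO. SLC22A6 expression measured by qRT-PCR, normalised to ACTB/GAPDH/POLR2A.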

[4] = Tanguay_ZF_120hpf_SWIM_legacy: (Legacy) Oregon State University Tanguay Lab 120 Hour Post-fertilization zebrafish Assay for Swim Bladder Malformation (AID 2283654);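 further: swim bladder malformation in each larva scored yes or no under brightfield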
In short: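 Scoring is binary for swim bladder defects at 120 hpf, by brightfield inspection of zebrafish larvae. Embryos were exposed singly from 6 hpf after pronase dechorionation, at 28C with 0.64% DMSO; mortality excluded scoring.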

[5] = Tanguay_ZF_120hpf_TRUN_legacy: (Legacy) Oregon State University Tanguay Lab 120 Hour Post-fertilization zebrafish Assay for Truncated Body (AID 2283655)
In short: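 Single dechorionated zebrafish embryos received test chemical from 6 hpf in 0.64% DMSO, kept at 28C. At 120 hpf, brightfield inspection noted any truncated body.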

[6] = Tanguay_ZF_120hpf_NC_legacy: (Legacy) Oregon State University Tanguay Lab 120 Hour Post-fertilization zebrafish Assay for Notochord and Tail Malformation (AID 2283656)
In short: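 Binary notochord-distortion calls, made by brightfield inspection, form the read-out; activity is fitted in the positive direction against DMSO. Exposure ran statically from 6 to 120 hpf at 28C with 0.64% DMSO.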

[7] = read-out: xenobiotic metabolism (CYP1A1), CYP1A1 (gene 1543); assay: CLD_CYP1A1_6hr: CellzDirect (CLD) Gene Expression Assay for xenobiotic metabolism (CYP1A1) at 6 hours (AID 2283661);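 on AC50: potency for transcript induction above DMSO vehicle baseline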
In short: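 Read-out 6 h post-dose: qNPA chemiluminescent quantitation of transcript induction against 0.2% DMSO. Cells were cultured primary human hepatocytes from two separate donor preparations; phase-contrast morphology annotated apparent cytotoxicity.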

[8] = Tanguay_ZF_120hpf_CIRC_legacy: (Legacy) Oregon State University Tanguay Lab 120 Hour Post-fertilization zebrafish Assay for Circulatory Malformation (AID 2283651)
In short: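 Binary circulatory-malformation call at 120 hpf via brightfield imaging, relative to DMSO controls. Embryos (5D strain, chorion removed) received static, light-shielded exposure at 28C.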

[9] = read-out: ABC Transporter (ABCB1), ABCB1 (gene 5243); assay: CLD_ABCB1_6hr: CellzDirect (CLD) Gene Expression Assay for ABC Transporter (ABCB1) at 6 hours (AID 2283659);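 further: hits raise ABCB1 transcript above the DMSO vehicle baseline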
In short: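 ABCB1 transcript measured by quantitative nuclease protection assay, chemiluminescent read-out, 6 h after dosing human hepatocyte cultures (0.2% DMSO vehicle, daily redosing). Activity fitted as increase over DMSO baseline; cytotoxicity flagged by phase-contrast morphology.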

[10] = read-out: Broad substrate specificity ATP-binding cassette transporter ABCG2 (Homo sapiens) (UniProt Q9UNQ0); assay: CLD_ABCG2_6hr: CellzDirect (CLD) Gene Expression Assay for ABC Transporter (ABCG2) at 6 hours (AID 2283660)
In short: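 ABCG2 mRNA induction measured by qNPA chemiluminescence in human primary hepatocyte cultures, 6 h post-dose. Chemicals tested at several concentrations against a 0.2% DMSO vehicle; positive-direction fit relative to DMSO.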

Measured: AC50

Broad substrate specificity ATP-binding cassette transporter ABCG2 (Homo sapiens), sequence (Q9UNQ0 whole entry, looked up): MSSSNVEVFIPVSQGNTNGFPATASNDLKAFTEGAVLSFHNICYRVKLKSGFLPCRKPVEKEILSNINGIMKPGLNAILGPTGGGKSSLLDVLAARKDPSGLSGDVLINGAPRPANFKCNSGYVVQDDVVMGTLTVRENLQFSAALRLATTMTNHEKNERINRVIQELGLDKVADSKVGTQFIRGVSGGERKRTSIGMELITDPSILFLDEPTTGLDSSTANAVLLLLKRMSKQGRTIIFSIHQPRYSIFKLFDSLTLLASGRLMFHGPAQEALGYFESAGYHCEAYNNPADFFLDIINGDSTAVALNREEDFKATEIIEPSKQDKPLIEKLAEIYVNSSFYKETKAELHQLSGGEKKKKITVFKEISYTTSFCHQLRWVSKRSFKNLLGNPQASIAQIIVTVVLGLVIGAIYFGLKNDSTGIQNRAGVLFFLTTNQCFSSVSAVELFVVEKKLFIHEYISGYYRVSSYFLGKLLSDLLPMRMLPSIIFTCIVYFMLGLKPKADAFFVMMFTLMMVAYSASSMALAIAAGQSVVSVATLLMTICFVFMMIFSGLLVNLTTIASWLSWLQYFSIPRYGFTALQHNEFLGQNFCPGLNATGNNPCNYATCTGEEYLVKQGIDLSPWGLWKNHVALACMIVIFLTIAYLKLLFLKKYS

CC(COc1ccc(Oc2ccccc2)cc1)Oc1ccccn1 (stereo not given)
not listed: [8] | [9] | [10]
inactive: all other assays above

COc1cccc(C(=O)NN(C(=O)c2cc(C)cc(C)c2)C(C)(C)C)c1C
not listed: [2] | [3] | [10]
inactive: all other assays above

CCOP(=S)(OCC)SCCSCC
active: [7] 4.01 µM
not listed: [1] | [2] | [3]
inactive: all other assays above

CCOP(=S)(OCC)Oc1ccc([N+](=O)[O-])cc1
inactive: [4] | [5] | [6] | [9]
active: [7] 3.67 µM

C#CC(C)(C)NC(=O)c1cc(Cl)cc(Cl)c1
inactive: [1] | [4] | [6] | [9] | [7]

FC(F)C(F)(F)OCC(Cn1cncn1)c1ccc(Cl)cc1Cl (stereo not given)
active: [1] 49.6 µM | [4] 18.2 µM | [5] 49.6 µM | [7] 2.47 µM
inactive: [6]

Cc1nn(-c2cc(NS(C)(=O)=O)c(Cl)cc2Cl)c(=O)n1C(F)F
inactive: [1] | [4] | [5] | [9] | [10] | [7]

CCOP(=O)(OCC)Oc1cc(C)nc(C(C)C)n1
inactive: [1] | [4] | [5] | [6] | [9] | [7]

CSc1nnc(C(C)(C)C)c(=O)n1N
inactive: [8] | [4] | [5] | [6] | [9] | [7]

COP(=O)(OC)OC(Br)C(Cl)(Cl)Br (stereo not given)
inactive: [5] | [6] | [9] | [7]

O=C(O)c1cc(Oc2ccc(C(F)(F)F)cc2Cl)ccc1[N+](=O)[O-]
inactive: [1] | [4] | [5] | [6] | [9] | [7]

CCCCOC(=O)[C@@H](C)Oc1ccc(Oc2ccc(C#N)cc2F)cc1
inactive: [1] | [5] | [6] | [9] | [7]

CCCCN(CC)c1c([N+](=O)[O-])cc(C(F)(F)F)cc1[N+](=O)[O-]
inactive: [3] | [4] | [6] | [9] | [10] | [7]

CN(C)[C@@H]1C(=O)C(C(N)=O)=C(O)[C@@]2(O)C(=O)C3=C(O)c4c(O)cccc4[C@@](C)(O)[C@H]3[C@H](O)[C@@H]12
inactive: [5] | [6] | [9] | [7]

COP(=O)(NC(C)=O)SC (stereo not given)
inactive: [1] | [4] | [5] | [9] | [7]

CC1=NNC(=O)N(/N=C/c2cccnc2)C1
inactive: [4] | [5] | [6] | [9]
active: [7] 20 µM

CCOC(=O)COc1cc(-c2nn(C)c(OC(F)F)c2Cl)c(F)cc1Cl
inactive: [1] | [5] | [6] | [9] | [7]

Cc1cc(C2CC2)nc(Nc2ccccc2)n1
active: [7] 2.2 µM
inactive: [8] | [4] | [5]

CC(Oc1cccc(Cl)c1)C(=O)O (stereo not given)
inactive: [1] | [4] | [5] | [6] | [9] | [7]

CCOP(=S)(OCC)OC(Cl)C(Cl)(Cl)Cl (stereo not given)
inactive: [1] | [5] | [6] | [9] | [7]

N#CSCSC#N
inactive: [4] | [5] | [6] | [9]

CCC(=O)Nc1ccc(Cl)c(Cl)c1
active: [7] 20 µM
inactive: [1] | [4] | [5] | [6] | [9]

C[Si](Cn1cncn1)(c1ccc(F)cc1)c1ccc(F)cc1
inactive: [1] | [4] | [9] | [10]
active: [5] 11 µM | [7] 20 µM

CNC(=O)ON=C(C)SC
inactive: [1] | [4] | [5] | [6] | [9] | [7]

CN(C)C(=O)Nc1cccc(C(F)(F)F)c1
inactive: [1] | [4] | [5] | [6] | [9] | [7]

CC[C@H](C)[C@H]1O[C@]2(C=C[C@@H]1C)C[C@@H]1C[C@@H](C/C=C(\C)[C@@H](O[C@H]3C[C@H](OC)[C@@H](O[C@H]4C[C@H](OC)[C@@H](NC)[C@H](C)O4)[C@H](C)O3)[C@@H](C)/C=C/C=C3\CO[C@@H]4[C@H](O)C(C)=C[C@@H](C(=O)O1)[C@]34O)O2
inactive: [8] | [2] | [3] | [4] | [5] | [6]

CCCSP(=O)(OCC)Oc1ccc(Br)cc1Cl (stereo not given)
active: [7] 10.2 µM
inactive: [1] | [4] | [5] | [9]

CCC(=NOC/C=C/Cl)C1=C(O)CC(C2CCOCC2)CC1=O (stereo not given)
inactive: [1] | [4] | [5] | [6] | [9] | [7]

COP(=O)(OC)C(O)C(Cl)(Cl)Cl (stereo not given)
inactive: [1] | [4] | [5] | [6] | [10]

CNc1cnn(-c2cccc(C(F)(F)F)c2)c(=O)c1Cl
active: [7] 3.97 µM
inactive: [1] | [4] | [5] | [9]

CCOP(=O)(NC(C)C)Oc1ccc(SC)c(C)c1 (stereo not given)
inactive: [1] | [4] | [5] | [6]
active: [7] 2.72 µM

CCCOCC(=Nc1ccc(Cl)cc1C(F)(F)F)n1ccnc1
inactive: [1] | [4] | [5] | [6] | [9]
active: [7] 1.9 µM

CCCCSP(=O)(SCCCC)SCCCC
inactive: [1] | [4] | [5] | [9]
active: [7] 2.38 µM

CC(C)=CC1C(C(=O)OCN2C(=O)C3=C(CCCC3)C2=O)C1(C)C (stereo not given)
inactive: [4] | [5] | [9] | [7]

CCCSP(=O)(OCC)SCCC
active: [7] 1.9 µM
not listed: [2] | [3] | [8]
inactive: all other assays above

CCCOc1nn(C(=O)NS(=O)(=O)c2ccccc2C(=O)OC)c(=O)n1C
inactive: [4] | [6]

CON=C(C(=O)OC)c1ccccc1CON=C(C)c1cccc(C(F)(F)F)c1
inactive: [1] | [4] | [5] | [6] | [9] | [7]

CCC(CC)Nc1c([N+](=O)[O-])cc(C)c(C)c1[N+](=O)[O-]
inactive: [1] | [4] | [5] | [6] | [9] | [7]
